# The list is not random: actives were taken first. Their share in the collection is about 3%.
# KKLEB tox: counter-screen for CF NF-kB inhibitors: cytotoxicity | KKLEB CF airway cells viability, ATPlite luminescence, overnight; active compounds read low; cells stimulated with P. aeruginosa culture filtrate | activity change (cytotoxicity), % at 5 µM | 0.36% of 360,000 active | AID 602141;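 active = corrected activity change at or below -50% at 5 µM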
# ABHD5-PLIN5 inh: blocks binding of human ABHD5 to perilipin-5. Split G. princeps luciferase complementation, luminescence, 4 h. inhibition, % at 4 µM. 0.78% of 360,000 active. AID 602281;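 active = inhibition above the mean inhibition across every tested compound plus 3 SD, cut at about 22% in these data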;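 note: 0% = DMSO only wells and the 100% control is not disclosed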
# TRPM1 prom inh: inhibitors of MITF-driven TRPM1 promoter in melanoma cells; SK-MEL-5 TRPM1 promoter luciferase, 24 h; inhibition, % at 12.5 µM; 0.83% of 330,000 active; AID 488899;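 active = mean inhibition across replicates of 60% or more, whatever share of single replicates reaches that level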
# HIF-2a block: blocks HIF-2a reporter activity | 786-0 RCC cells HIF-2a reporter, luciferase luminescence, overnight | AID 624352 | inhibition, % at 18.8 µM | 0.72% of 360,000 active;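 active = inhibition of the luminescence signal of 40% or more relative to plate controls, in a single-dose primary screen at 18.75 µM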
# Peg3 prom inh: Peg3 promoter activity inhibition | AID 588405 | HeLa PEG-Prom luciferase reporter, luminescence, overnight | inhibition, % at 20 µM | 1.7% of 360,000 active;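 active = inhibition of at least 50% at 20 µM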
# CF NFkB inh: blocks PAF-induced NF-kB reporter in cystic fibrosis cells | KKLEB NF-kB-GFP reporter, GFP fluorescence overnight | inhibition, % at 5 µM | 0.86% of 360,000 active | AID 588850;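 active = at least 50% inhibition at 5 µM, scaled per plate between neutral and stimulator controls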;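 note: PAF is a Pseudomonas aeruginosa culture filtrate used as stimulus; plate controls were PAF-stimulated DMSO wells for no effect and unstimulated DMSO wells for full effect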
# * = called active by the depositor; . = no result shown.
SMILES,KKLEB tox,ABHD5-PLIN5 inh,TRPM1 prom inh,HIF-2a block,Peg3 prom inh,CF NFkB inh
COc1ccc2[nH]c(-c3cccc(F)c3)cc(=O)c2c1,-10,4,19,-127,-249,56*
O=C(NCC(O)c1ccc([N+](=O)[O-])cc1)C(c1ccccc1)c1ccccc1 (stereo unspecified),-1,-2,1,7,9,1
O=C(Cc1ccccc1)NCC(=O)N/N=C/c1ccc([N+](=O)[O-])s1,-4,-4,83*,6,33,2
Cc1nn(C(C)C)c(C)c1CN1CCC(C(=O)Nc2cccc(-c3cccc(F)c3)c2)CC1,-5,15,61*,0,89*,31
Cc1ccc(/C=N/NC(=O)c2cc(C3CC3)nc3ccccc23)o1,-11,-8,18,3,11,10
CCN(CCNC(=O)C1CCN(S(=O)(=O)c2c(C)noc2C)CC1)c1ccccc1,5,-1,8,11,3,-13
COc1ccc(C2Nc3ccc4ccccc4c3-c3c2c(=O)oc2ccccc32)cc1 (stereo unspecified),-20,11,6,-14,57*,18
O=C(Nc1ccc(N2CCOCC2)cc1)c1cc(-c2ccncc2)nc2ccccc12,-14,-1,2,13,17,-8
O=C1C(Cc2ccccc2)Nc2ncnc(N3CCc4ccccc4C3)c2N1Cc1ccc(Cl)cc1 (stereo unspecified),3,2,8,3,51*,16
CCn1c(=N)n(CC(=O)c2ccc(Cl)c(Cl)c2)c2ccccc21,14,-3,-5,-136,99*,8
CN(C)c1ccc(/C=N/NC(=S)NCc2ccco2)cc1,9,-7,-37,-60,-67,7
COCc1ccc(C(=O)NC2CCCN(Cc3ccccc3F)C2)o1 (stereo unspecified),-9,-1,-11,-1,13,3
Cc1ccc(C(=O)C(C)OC(=O)CCN=C2NS(=O)(=O)c3ccccc32)cc1 (stereo unspecified),11,6,1,-1,3,-14
O=C(CCN1C(=O)/C(=C/c2ccccc2)SC1=S)Nc1cccnc1,2,1,-11,10,-9,16
O=C(Nc1ccc(C(O)(C(F)(F)F)C(F)(F)F)cc1)c1ccc(Cl)c([N+](=O)[O-])c1,-1,-4,4,-51,58*,0
CC1(C)CC2(C)OC2C2(C1)N=NC(=Nc1ccccc1)O2 (stereo unspecified),-33,-1,.,-32,73*,49
Cc1snnc1C(=O)NC(=S)Nc1ccccc1,16,-4,5,-34,-12,-14
C[C@@]12C(=O)N(c3cccc(F)c3)C(=O)N1[C@@H]1c3ccccc3OC[C@@H]1[C@H]2c1ccccc1,6,-7,-5,11,15,-2
CC1(C)CC(N=Cc2c(O)n(Cc3ccc4c(c3)OCO4)c(=O)c3ccccc23)CC(C)(C)N1,-9,13,11,5,82*,5
Cc1noc(C)c1COc1ccc(C(=O)NCCc2ccccn2)cc1,11,1,-2,-24,-7,-19
COc1ccccc1CCNC(=O)C(=O)NCC1OCCN1S(=O)(=O)c1ccc(OC)c(OC)c1 (stereo unspecified),6,-4,3,18,2,13
CCC(=O)Oc1ccc2ccccc2c1CNC(=O)c1ccccc1,0,3,19,-5,-11,-6
O=[N+]([O-])c1cc(-c2nnc(Nc3ccc(O)cc3)c3ccccc23)ccc1N1CCOCC1,8,7,5,3,52*,13
COc1ccccc1NS(=O)(=O)c1cc(C(=O)NCC(C)(C)N2CCOCC2)ccc1C,-5,8,-3,5,15,-5
O=C(NC(c1ccc(Cl)cc1)c1cccnc1)C1CCN(CCOc2ccc(Cl)cc2Cl)CC1 (stereo unspecified),-12,9,.,-5,63*,16
SMILES,KKLEB tox,ABHD5-PLIN5 inh,TRPM1 prom inh,HIF-2a block,Peg3 prom inh,CF NFkB inh
C#CCOCCOCCOCCNc1nc(N2CCN(C(=O)CCCCCCCCCCNC(=O)[C@H]([C@@H](C)CC)n3cc(CCCCN=C(N)N)nn3)CC2)nc(N2CCN(C(=O)CCCCCCCCCCNC(=O)[C@@H]([C@H](C)O)n3cc(C)nn3)CC2)n1,10,56*,65*,-7,1,7
CCOC(=O)c1ccc(N=Nc2c(C)[nH]n(-c3ccccc3)c2=O)cc1,0,0,7,-23,8,-28
COc1cccc(N=Nc2ccc(O)c3ncccc23)c1,-81*,2,52,-123,-91,100*
CC(C)(C)OC(=O)CNC(=O)c1[nH]cnc1C(=O)Nc1ccc(CNC(=O)OC(C)(C)C)cc1,-14,-8,1,5,66*,43
COCCN(C(=O)Cc1cccs1)C(C(=O)NCc1ccc(OC)cc1)c1ccc(OC)cc1 (stereo unspecified),9,-6,9,10,10,-13
COc1ccc(C(=O)/C=C/c2ccc3c(c2)OCCO3)cc1,-13,4,-15,-84,-164,11
CC(=O)NC(Cc1ccccc1)C(=O)Oc1ccc2ccccc2c1 (stereo unspecified),-16,10,4,14,-6,-12
O=[N+]([O-])c1cc(Br)c(Nc2ccccc2)c([N+](=O)[O-])c1,-17,7,39,22,35,44
CC(=NNc1nc2ccccc2o1)c1cc2ccccc2cn1,-7,4,58,-57,89*,-10
COc1ccc(N2CCN(c3nc(NCCc4ccc(OC)c(OC)c4)nc(OC)n3)CC2)cc1,-18,1,6,7,67*,8
COc1ccccc1/C=C1/C(=O)N(c2ccccc2)N=C1C,-12,-20,13,45*,6,4
O=C(NCC1CCCO1)c1ccc(F)c2ccccc12 (stereo unspecified),-7,6,-11,-4,5,6
COc1ccc(CNC(=O)C[C@H]2C[C@H](C(=O)N3CCCCC3)[C@@]3(C)c4[nH]c5cc(-c6ccco6)ccc5c4CCN3C2=O)cc1OC,-11,-4,13,5,12,17
CCOC(=O)CSc1ccc(C(=O)N2CCN(C)CC2)cc1[N+](=O)[O-],4,-7,-9,2,104*,-7
O=C(NC(c1ccc(Cl)cc1)c1cnccn1)C1CCN(CCOc2ccc(F)cc2)CC1 (stereo unspecified),-6,-12,.,10,-3,16
ON=C1c2cc(OCCN3CCCCC3)ccc2-c2ccc(OCCN3CCCCC3)cc21,-3,5,74*,-33,111*,-8
Cc1cc(C)nc(Nc2nc(C(N)Cc3ccc(C(F)(F)F)cc3)cs2)n1 (stereo unspecified),-2,7,.,13,102*,-5
Cc1cc(N/N=C/c2ccc(O)cc2O)nc(-c2ccccc2O)n1,-2,6,6,-190,67*,78*
CC(=NNc1ccc2ccccc2n1)c1ccccc1O,-37,-4,.,43*,37,-35
O=S(=O)(Nc1ccc(O)c2ccccc12)c1cccs1,-8,-4,58,13,21,86*
Oc1c(C(Nc2ccccn2)c2ccccn2)ccc2cccnc12 (stereo unspecified),-16,7,71*,-17,54*,-4
Cc1ccc(S(=O)(=O)Nc2cccc3ncccc23)cc1,2,1,-4,12,9,-4
